Some test systems named below: NCI-H23 lung; NCI-H226 lung; NCI-H322M lung; HOP-62 NSCLC; NCI-H460 lung; HOP-92 NSCLC; NCI-H522 lung; A549/ATCC NSCLC; 786-0 renal; COLO 205 colon; DU-145 prostate; K-562 leukemia; MALME-3M melanoma; MDA-MB-231 breast; RXF 393 renal; SF-268 CNS; SF-295 CNS; SF-539 CNS; UACC-257 melanoma; M14 melanoma.
Holding throughout (experiment): NCI-60 one-dose screen, 48 h (100 = growth as untreated, 0 = no growth, -100 = all killed)
Holding throughout (conditions): 10 µM unless noted

Molecules are shown by their SMILES. The panel holds about 83,000 compounds, 20% with a hit somewhere; the sample as a whole holds those more often.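 Method: cells in 96-well plates; compound added at one concentration; 48 h incubation; percent growth measured; values under 10 scored active.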 Values without a mark were called inactive. Activity calls are given as the source filed them.

For `CCCCCN1C=C/C(=C\C(=O)N(C)c2ccccc2Br)c2ccccc21`, the growth with NCI-H23 lung is 77.8%; in the experiment on NCI-H226 lung it was 89.8%; in the experiment on NCI-H322M lung, 108%; in the experiment with HOP-62 NSCLC, 95.3%; with NCI-H460 lung, 101%; in the experiment on HOP-92 NSCLC, 94.7%. The growth was 78.2% with NCI-H522 lung; 90.9% in the experiment on A549/ATCC NSCLC; 94.1% in the experiment with 786-0 renal; 105% in the experiment with COLO 205 colon; 109% with DU-145 prostate; 74.6% in the experiment on K-562 leukemia. In addition, the growth was 91% in the experiment on MALME-3M melanoma; 97.6% with MDA-MB-231 breast; 101% in the experiment on RXF 393 renal; 96.4% with SF-268 CNS; 95.1% in the experiment with SF-295 CNS; 99.6% in the experiment on SF-539 CNS. Moreover, the growth in the experiment on UACC-257 melanoma is 93%; with M14 melanoma, 104%.

In the case of `COc1cc2c(=O)n(CCCN(C)C)c3c4cc5c(cc4ccc3c2cc1OC)OCO5`, the growth is 58.6% in the experiment on NCI-H23 lung; 52.8% with NCI-H226 lung; 61.6% in the experiment on NCI-H322M lung; 38% in the experiment on HOP-62 NSCLC; 18.2% with NCI-H460 lung; 67.7% in the experiment with HOP-92 NSCLC. The growth in the experiment with NCI-H522 lung is 53.9%; in the experiment on A549/ATCC NSCLC, 41.8%; in the experiment on 786-0 renal, 62.8%; in the experiment on COLO 205 colon, 49%; with DU-145 prostate, 63.5%; in the experiment on K-562 leukemia, 56.3%. Also, the growth with MALME-3M melanoma was 67.8%; with MDA-MB-231 breast, 67%; with RXF 393 renal it was 45.3%; in the experiment on SF-268 CNS, 50.4%; with SF-295 CNS, 42.5%; in the experiment with SF-539 CNS, 46.2%. In addition, the growth with UACC-257 melanoma was 93.1%; in the experiment on M14 melanoma, 66.6%.

With `CN(C)CC(O)c1ccc(/C=C/c2ccc(Cl)cc2)cc1` (stereo not given), the growth was 33.5% in the experiment on NCI-H23 lung; 73.4% with NCI-H226 lung; -9.83% (active) with NCI-H322M lung; -50.2% (active) in the experiment with HOP-62 NSCLC; -54.6% (active) in the experiment with NCI-H460 lung; 15.5% with HOP-92 NSCLC. The growth with NCI-H522 lung is -84.4% (active); with A549/ATCC NSCLC it was -92.3% (active); with 786-0 renal it was 13.8%; in the experiment on COLO 205 colon, -46.4% (active); in the experiment with DU-145 prostate, -88.8% (active); in the experiment on K-562 leukemia, -47.6% (active). Moreover, the growth in the experiment with MALME-3M melanoma was 21.9%; in the experiment on MDA-MB-231 breast it was -82.3% (active); with RXF 393 renal it was 8.01% (active); in the experiment on SF-268 CNS, -52.4% (active); in the experiment on SF-295 CNS, -48.2% (active); with SF-539 CNS it was -67.6% (active). The growth with UACC-257 melanoma was -81.2% (active); with M14 melanoma, -34.8% (active).

In the case of `O=C1Nc2cc(-c3ccc(NC(=O)C4CC4)cc3)ccc2/C1=C/c1ccc[nH]1`, the growth is 61.3% in the experiment on NCI-H23 lung; 101% in the experiment with NCI-H226 lung; 86.2% in the experiment on NCI-H322M lung; 104% with HOP-62 NSCLC; 61.4% with NCI-H460 lung; 129% in the experiment on HOP-92 NSCLC. For the same molecule, the growth was 92.5% in the experiment on NCI-H522 lung; 107% in the experiment on A549/ATCC NSCLC; 105% in the experiment with 786-0 renal; 117% with COLO 205 colon; 105% in the experiment on DU-145 prostate; 98.4% with K-562 leukemia. Also, the growth was 98.5% in the experiment on MALME-3M melanoma; 99.5% in the experiment with MDA-MB-231 breast; 108% in the experiment with RXF 393 renal; 104% with SF-268 CNS; 101% in the experiment on SF-295 CNS; 90.7% with SF-539 CNS. Also, the growth in the experiment on UACC-257 melanoma is 116%; with M14 melanoma, 99.3%.

As for `COc1cccc2c1c1nc3cc(C)c(C)cc3nc1n2CCN(C)C`, the growth was 18.4% in the experiment with NCI-H23 lung; -6.81% (active) with NCI-H226 lung; 24.7% with NCI-H322M lung; 24.9% in the experiment on HOP-62 NSCLC; 7.95% (active) with NCI-H460 lung; 36.1% with HOP-92 NSCLC. For the same molecule, the growth was -4.98% (active) with NCI-H522 lung; 10.6% with A549/ATCC NSCLC; 36% with 786-0 renal; 9.54% (active) in the experiment on COLO 205 colon; 19.7% in the experiment on DU-145 prostate; 6.22% (active) in the experiment on K-562 leukemia. Besides, the growth in the experiment on MALME-3M melanoma is -12.1% (active); in the experiment with MDA-MB-231 breast it was 23.5%; in the experiment on RXF 393 renal, 30%; in the experiment with SF-268 CNS, 37.9%; in the experiment on SF-295 CNS, 20.1%; with SF-539 CNS, 23.2%. Also, the growth was 8.52% (active) in the experiment with UACC-257 melanoma and 22.2% in the experiment on M14 melanoma.

Consider `COc1ccc(/C=C2\Oc3cc(OCCCCCN4CCCCC4)ccc3C2=O)cc1OC`, for which the growth in the experiment on NCI-H23 lung was 78.6%; in the experiment with NCI-H226 lung, 83.1%; with NCI-H322M lung, 97.9%; in the experiment on HOP-62 NSCLC, 97.4%; in the experiment with NCI-H460 lung it was 59.2%; with HOP-92 NSCLC it was 54.4%. Also, the growth with NCI-H522 lung was 89.9%; in the experiment with A549/ATCC NSCLC, 88.7%; with 786-0 renal it was 84.4%; with COLO 205 colon, 98.5%; in the experiment on DU-145 prostate, 89.6%; with K-562 leukemia it was -54.6% (active). In addition, the growth was 83.7% with MALME-3M melanoma; 86.7% in the experiment on MDA-MB-231 breast; 76.3% in the experiment on RXF 393 renal; 87.2% with SF-268 CNS; 98.6% in the experiment on SF-295 CNS; 81.1% with SF-539 CNS. Besides, the growth with UACC-257 melanoma was 87.4%; in the experiment with M14 melanoma, 89.1%.

For the molecule `Cc1nc(N)nc(N[C@@H](C)c2nc3cccc(NCc4ccc(C(=O)NO)cc4)c3c(=O)n2-c2ccccc2)n1`, the growth with NCI-H23 lung is 63.9%; in the experiment with NCI-H226 lung it was 81%; in the experiment with NCI-H322M lung it was 80.1%; in the experiment with HOP-62 NSCLC, 75.1%; in the experiment on NCI-H460 lung, 76.3%; in the experiment on HOP-92 NSCLC, 50.1%. For the same molecule, the growth is 35.3% with NCI-H522 lung; 90.5% with A549/ATCC NSCLC; 93.9% in the experiment on 786-0 renal; 47.3% in the experiment on COLO 205 colon; 86.9% in the experiment with DU-145 prostate; 47.8% in the experiment with K-562 leukemia. The growth with MALME-3M melanoma is 37.7%; in the experiment on MDA-MB-231 breast, 81%; in the experiment with RXF 393 renal, 65%; in the experiment on SF-268 CNS, 87.1%; in the experiment with SF-295 CNS it was 104%; in the experiment with SF-539 CNS it was 75.9%. Also, the growth in the experiment on UACC-257 melanoma was 58.3%; with M14 melanoma, 73.7%.

(Values after PubChem BioAssay (NCI).)
